Screening data from PubChem BioAssay.
ST2 inh – inhibitors of human ST2 (IL1RL1) binding to IL-33; Q01638; AlphaLISA ST2-Fc/biotin-IL-33 interaction, 1 h; inhibition, % for hits at 17 µM; 2.3% of 78,000 active; AID 1259354; in the data active = inhibition above about 30%
Target sequence (Q01638 whole entry, looked up): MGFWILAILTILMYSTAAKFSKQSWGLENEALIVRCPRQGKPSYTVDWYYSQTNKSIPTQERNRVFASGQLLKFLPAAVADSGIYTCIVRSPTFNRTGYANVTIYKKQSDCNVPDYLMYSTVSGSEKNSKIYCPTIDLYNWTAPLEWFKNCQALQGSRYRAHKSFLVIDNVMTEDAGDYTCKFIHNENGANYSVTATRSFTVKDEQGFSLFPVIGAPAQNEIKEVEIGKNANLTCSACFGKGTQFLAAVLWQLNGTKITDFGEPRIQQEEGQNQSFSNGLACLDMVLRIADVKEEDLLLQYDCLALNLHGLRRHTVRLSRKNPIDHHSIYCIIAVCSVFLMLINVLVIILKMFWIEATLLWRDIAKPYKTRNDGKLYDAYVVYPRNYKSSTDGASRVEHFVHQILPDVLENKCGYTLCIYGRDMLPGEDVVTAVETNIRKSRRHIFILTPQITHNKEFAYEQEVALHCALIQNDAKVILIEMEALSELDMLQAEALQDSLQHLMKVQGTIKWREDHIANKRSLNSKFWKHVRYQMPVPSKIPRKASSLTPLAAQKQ
Hits are given with their value; – = inactive. Many of the other results were omitted from the sample, so hits are more common in it than they were.

SMILES	ST2 inh
COc1ccc(C(=O)Nc2cccc(Cl)c2)cc1S(=O)(=O)N1CCOCC1	–
Cn1c(NCc2cc(Br)ccc2O)nc2ccccc21	–
COc1ccc(C2C(C#N)=C(N)Oc3cc(C)oc(=O)c32)cc1OCc1ccccc1 (stereo unspecified)	32%
CCN(Cc1nc(COC)no1)C(=O)c1ccccc1-c1ccccc1	–
CN(C(=O)N1c2ccccc2Sc2ccccc21)c1ccccc1	–
O=C1CSC(c2ccccc2)N1c1ccc(Cl)cc1 (stereo unspecified)	–
CC1(C)CC(NC2CC(C)(C)NC(C)(C)C2)CC(C)(C)N1	–
CCN(CC)S(=O)(=O)c1ccc(C(=O)N2CCN=C2SCc2ccccc2C)cc1	–
CCCCSc1nnc(-c2ccccc2N)c(=O)[nH]1	–
Cc1cc(-c2cc(F)cc3c2OC(CNC(=O)C2CCOC(C)(C)C2)C3)ccc1F (stereo unspecified)	–
CCC(=O)Nc1ccc(NC(=O)CC(C)C)cc1	–
Cc1cc(C)n(CCNC(=O)c2ncc[nH]2)c(=O)n1	–
Cc1ccc(-c2ccc(=O)n(CC(=O)O)n2)cc1	–
Cc1ccc(CNS(=O)(=O)c2ccc(CC(C)C)cc2)cc1	–
CSc1ccc(C2C(C#N)=C(N)OC3=C2C(=O)CC(C)(C)C3)cc1 (stereo unspecified)	–
O=[N+]([O-])c1ccc(O)c(C=Nc2ccc(-c3nc4ncccc4o3)cc2)c1	–
Cc1ccc(N=Cc2nc(-c3ccccc3F)oc2O)c([N+](=O)[O-])c1	34%
CC1CCN(c2nc3c(c(=O)n(C)c(=O)n3C)n2Cc2c(F)cccc2Cl)CC1	–
CN(CCn1cccn1)c1nc(-c2cccnc2)nc2c1cnn2C	–
Cc1ccc(CN2CCCN(S(=O)(=O)c3ccc(Br)s3)CC2)cc1	35%
O=S(=O)(Nc1ccc(F)c(Cl)c1)c1cccs1	–
CC(C)(C)c1ccc(-c2cc(C[C@H]3CNCC[C@H]3CC(=O)NC3CCCCC3)no2)cc1	–
O=C(O)CC1(CC(=O)N2CCN3C(=O)N(CCO)C(=O)[C@H]3C2)CCCC1	–
COc1cc(C2NC(=O)NC(C)=C2C(=O)OCCSC)cc(Cl)c1O (stereo unspecified)	–
CN(C)c1ccc(NC(=O)c2ccc(Cl)cc2)cc1	–
SMILES	ST2 inh
CCn1ncc(NC(=O)c2cccc(CN3CCCCC3CCO)c2)n1 (stereo unspecified)	–
COc1ccc(CNC(=O)c2cc3cc4ccc(OC)cc4nc3s2)cc1	38.0%
CC(C)(C)n1nc2c(c1NC(=O)c1ccccc1Cl)CSC2	–
COc1ccc(OC)c(C2C=C(Nc3ccccc3)C(=O)N2c2ccccc2)c1 (stereo unspecified)	–
Cc1ccc(CNC(=O)Cc2c(C(=O)O)[nH]c3ccccc23)o1	–
CN1C[C@@H](NC(=O)c2ccc(C(C)(C)C)cc2)C[C@H]1c1nc(-c2ccc3c(c2)OCO3)no1	64%
O=S(=O)(c1ccccc1)c1cccc(S(=O)(=O)N2CCOCC2)c1	–
COCC(=O)N[C@H]1C[C@H]2C(=O)NC[C@@H](CCC(=O)N3CCN(c4ccccn4)CC3)N2C1	51%
CC(O)CNc1nc2c(c(=O)n(C)c(=O)n2C)n1Cc1ccc(Cl)c(Cl)c1 (stereo unspecified)	–
Cn1c(=O)c2c(nc(NCCO)n2Cc2ccccc2F)n(C)c1=O	–
CC1(C)CC(NC(=O)CC2CCCCC2)CC(C)(C)N1	34%
COc1ccccc1NC(=O)Nc1cccc2cccnc12	–
O=C(O)c1cc(-c2cc(C(=O)O)c3ccccc3n2)nc2ccccc12	–
Cc1ccc(NC(=O)c2ccccc2[N+](=O)[O-])cc1	–
Cc1ccc(C)c(NCC(O)Cn2c(C)c(C)c3ccccc32)c1 (stereo unspecified)	–
Cc1cccc(O)c1N=Cc1cc(Br)cc(Cl)c1O	–
COc1cccc(C2C(N3C(=O)c4ccccc4C3=O)C(=O)N2c2ccc(C)c(C)c2)c1 (stereo unspecified)	–
COc1ccc(C(=O)O/N=C2\c3ccccc3-c3nc4ccccc4nc32)cc1	–
Cc1cc(C=Nc2ccc(-c3nc4ccccc4o3)c(O)c2)c(O)c([N+](=O)[O-])c1	30%
O=C(NCCCN1CCCC1)c1cccn1-c1nnc(N2CCCCC2)s1	–
N#Cc1cccc(NC(=O)N[C@H]2[C@H](O)[C@@H](N3CCCC3)[C@@H]3OC[C@H]2O3)c1	–
Cc1ccc2nc(SCC(=O)NC(C)(C)C)[nH]c2c1	–
Cc1cc(-c2ccccc2)c(C#N)c(N)n1	–
Cc1cc(C)c(S(=O)(=O)N=C2C=C(Br)C(=O)c3ccccc32)cc1C	35%
Cc1ccn2cc(-c3ccc(Cl)cc3)nc2c1	–
